Screening data: PubChem BioAssay, several laboratories
Shown are actives, neighbours in structure and some others; about 4.7% of the full set was active somewhere.
ADAM10 inh = ADAM10 inhibition, QFRET primary screen; recombinant ADAM10, EDANS/DABCYL FRET peptide cleavage, 3 h; inhibition, % at 7 µM; 0.62% of 370,000 active;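 active = inhibition above a per-campaign cutoff equal to the mean of compounds falling between control-based bounds plus 3 SD, cut at about 20% in these data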;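 also: 0% = DMSO wells while the 100% control is not disclosed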
rCAG RNA binder = r(CAG) repeat RNA binding | AID 651821 | 1.3% of 370,000 active | TO-PRO-1 dye displacement fluorescence | inhibition, % at 3 µM;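 active = inhibition above the plate cutoff, the mean of all test compounds on that plate plus 3 SD, cut at about 35% in these data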;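 also: 0% = DMSO alone and 100% = 100 µM mitoxantrone as full dye displacement; higher means more dye released from RNA so lower well fluorescence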
DSG3 Ab inh = human desmoglein-3 autoantibody binding inhibition; 0.48% of 310,000 active; binding (percent of control), % at 10 µM; DSG3-coupled beads, scFv-anti-DSG3-GFP binding, flow cytometry; active compounds read low; AID 588358; P32926;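 active = binding more than 3 SD below its plate's average and above zero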;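 also: hits lower antibody fragment binding to DSG3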
Target sequence (P32926 whole entry, looked up, the tested form may be a part): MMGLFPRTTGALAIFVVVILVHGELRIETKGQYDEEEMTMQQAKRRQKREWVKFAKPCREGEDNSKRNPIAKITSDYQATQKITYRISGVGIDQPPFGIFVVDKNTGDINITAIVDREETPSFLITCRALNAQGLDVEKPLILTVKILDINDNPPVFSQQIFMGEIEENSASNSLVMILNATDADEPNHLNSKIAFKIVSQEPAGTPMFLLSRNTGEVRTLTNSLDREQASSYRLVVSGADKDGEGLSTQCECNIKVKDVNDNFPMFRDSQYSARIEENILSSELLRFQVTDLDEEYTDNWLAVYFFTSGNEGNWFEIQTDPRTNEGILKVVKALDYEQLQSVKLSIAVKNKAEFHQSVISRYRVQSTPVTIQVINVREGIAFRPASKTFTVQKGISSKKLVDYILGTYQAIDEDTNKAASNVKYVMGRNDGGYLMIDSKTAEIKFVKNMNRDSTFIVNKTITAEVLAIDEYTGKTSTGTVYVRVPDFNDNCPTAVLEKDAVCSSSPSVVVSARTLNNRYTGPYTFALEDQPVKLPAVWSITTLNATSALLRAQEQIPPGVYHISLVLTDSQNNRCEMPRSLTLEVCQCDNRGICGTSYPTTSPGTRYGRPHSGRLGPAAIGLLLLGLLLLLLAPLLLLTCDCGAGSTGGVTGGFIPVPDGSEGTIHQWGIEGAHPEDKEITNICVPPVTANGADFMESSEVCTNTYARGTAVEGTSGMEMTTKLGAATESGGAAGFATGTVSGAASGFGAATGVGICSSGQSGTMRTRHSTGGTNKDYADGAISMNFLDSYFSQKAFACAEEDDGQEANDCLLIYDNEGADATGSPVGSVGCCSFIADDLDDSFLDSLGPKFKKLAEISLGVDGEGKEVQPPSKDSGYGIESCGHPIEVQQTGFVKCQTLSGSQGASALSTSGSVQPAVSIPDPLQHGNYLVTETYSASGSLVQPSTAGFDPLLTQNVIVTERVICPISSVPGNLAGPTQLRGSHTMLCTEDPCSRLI
ADAM17 inh = inhibitors of human ADAM17 | P78536 | recombinant ADAM17, EDANS/DABCYL FRET peptide cleavage | inhibition, % at 6.95 µM | 0.83% of 370,000 active | AID 720648;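 active = inhibition above the mean of compounds lying between control limits plus 3 SD, set per campaign, cut at about 8.5% in these data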;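 also: 0% = DMSO-only wells as the low control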
MPTP block = permeability transition pore inhibition; isolated mouse mitochondria, Ca2+ swelling absorbance, 30 min; inhibition, % at 10 µM; 1.4% of 360,000 active; AID 602449;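 active = inhibition of 50% or more, scaled per plate between neutral and stimulator controls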;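 also: 0% = DMSO wells given calcium and 100% = 1 mM EGTA wells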
KLK7 zymogen act = proKLK7 (human) activation, primary screen; purified proKLK7, EDANS-DABCYL substrate fluorescence; 100% is mature enzyme control, 0% vehicle; 0.9% of 370,000 active; P49862; activation, % at 7 µM;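 active = activation above the mean of all tested compounds plus 3 SD, computed per campaign excluding outliers beyond control limits, cut at about 13% in these data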
Numbers without * were called inactive; i = inactive; . = no result shown.

SMILES | ADAM10 inh | rCAG RNA binder | DSG3 Ab inh | ADAM17 inh | MPTP block | KLK7 zymogen act
Cc1cc(C)cc(OCC(=O)OCC(=O)NCCC2=CCCCC2)c1 | 7 | -8 | -9.8* | 1 | -5 | 1
COC(=O)C1=C(C)N(Cc2ccc(C(F)(F)F)cc2)C(=NCc2cc(OC)c(OC)c(OC)c2)NC1c1cccc(Cl)c1 (stereo not drawn) | -4 | 4 | . | -2 | . | 0
CS(=O)(=O)Nc1ccc(-c2cccc3nccn23)cc1 | i | 2 | . | -379 | 0 | -41
CCC(Sc1nc(-c2ccccc2)c(C#N)c(=O)[nH]1)C(=O)Nc1cc(C)on1 (stereo not drawn) | -4 | 50* | 86 | -3 | 1 | 1
O=CC(O)C1OC(=O)C(O)C1O (stereo not drawn) | -5 | -1 | 86* | -2 | -1 | -1
COc1ccc(C(=O)Nc2cccc([N+](=O)[O-])c2)cc1Br | 5 | 5 | 99 | 6 | 2 | 1
CCCCC1CC(CSC(=N)N)OC1=O (stereo not drawn) | -1 | -1 | 102 | -3 | 0 | 0
CCOC(=O)N1CCN(C(=O)C[C@H]2C[C@@]3(C(=O)OCC)CCCC4=C3N(CCC4)C2=O)CC1 | 3 | 0 | . | -1 | . | 1
Cc1ccc(S(=O)(=O)N(C)C)cc1NC(=O)C1CCCCC1 | -1 | -2 | 63* | 2 | 1 | 0
CCOc1ccccc1C(O)C1=CC(=O)c2ccccc2C1=O (stereo not drawn) | -8 | 38* | 89 | 5 | -1 | 0
Cc1c(C(=O)OCC2CCCO2)[nH]c2c1C(=O)CC(c1ccc(N(C)C)cc1)C2 (stereo not drawn) | 21* | 5 | 115 | 4 | -1 | 0
C=CCN1[C@@H](C)[C@H](c2ccccc2)Oc2cccc(N3CCCC(C)C3)c2S1(=O)=O (stereo partly drawn) | -5 | 2 | . | -5 | . | 0
COc1ccc(C(C)=NNS(=O)(=O)c2ccc(C)cc2)cc1OC | -10 | 3 | 106 | 1 | 0 | 0
NC(CSC(c1ccccc1)(c1ccccc1)c1ccc2c(c1)OCO2)C(=O)O (stereo not drawn) | 0 | 13 | 93* | -3 | 0 | 0
CN1CCN(c2ncnc3c2[nH]c2ccc(F)cc23)CC1 | -329 | 2 | 96 | -103 | -6 | 20*
CN(c1ccccc1)S(=O)(=O)c1cccc(NC(=O)C2=NNC(=O)CC2)c1 | -7 | 9 | 5.4* | -2 | 1 | 0
NNC(=S)Nc1c(Br)cc(F)cc1Br | 1 | 0 | . | -4 | 0 | -1
Cc1ccc(Sc2ncccc2COC(=O)Nc2c(C)cccc2C)cc1 | 16 | 0 | 3.0* | 7 | 1 | 0
COc1ccc(C2CC(=O)C(c3cc(OC)c(OC)c(OC)c3)=CN2Cc2ccccc2)cc1 (stereo not drawn) | -2 | 1 | . | -2 | . | -1
O=C(O)c1ccccc1C(=O)Nc1ccc(-n2ccc(C(F)(F)F)n2)cc1 | 3 | 1 | 108 | 1 | 2 | 0
CC(=O)N1CCN(c2ccc(S(=O)(=O)NCCN(C(C)C)C(C)C)cc2[N+](=O)[O-])CC1 | 0 | 1 | 108 | 1 | -1 | 0
CC(=O)N1C[C@H]2CON(C)[C@H]2C[C@H]1c1ccccc1 | -4 | 1 | . | 0 | 0 | 0
COc1ccc2nc(NCc3ccccc3)[nH]c2c1 | 2 | 6 | 104 | 3 | 1 | -1
COc1ccc(CCNC(=O)CSC2=NS(=O)(=O)c3cc(F)ccc3N2)cc1OC | -1 | 6 | 102 | -3 | 0 | 0
Cc1ccc(Cl)c(OC(=O)C2CSC3(C)CCC(=O)N23)c1 (stereo not drawn) | 1 | -8 | 96 | -3 | -1 | 0
SMILES | ADAM10 inh | rCAG RNA binder | DSG3 Ab inh | ADAM17 inh | MPTP block | KLK7 zymogen act
COC(=O)CNc1nc(Cl)nc(Nc2ccc(Cl)cc2)n1 | 2 | 1 | 76* | -2 | -1 | 0
O=C(Nc1ccc(OCC(F)(F)C(F)F)cc1)c1ccncc1 | 9 | 2 | -13* | 4 | 2 | -1
CC(=O)C1=C(O)C(=O)OC1c1ccc(Cl)cc1 (stereo not drawn) | 8 | 2 | 76* | -1 | 0 | 0
CCc1ccc(N2C=C(C(=O)OC)C(c3cccc4ccccc34)C(C#N)=C2N)cc1 (stereo not drawn) | -9 | 16 | . | -8 | 1 | -1
c1ccc2oc(-c3ccc(Nc4nc(N5CCOCC5)nc(N5CCOCC5)n4)cc3)nc2c1 | -41 | 0 | 103 | -11 | 0 | 0
COC(=O)c1ccc(COc2ccc(/C=C(\C#N)c3nc4ccccc4[nH]3)cc2OC)o1 | -51 | 18 | 100 | -21 | -2 | -465
COc1ccc(N2CCN(C(=O)c3cccc(Cn4cc(Cl)cn4)c3)CC2)cc1 | 5 | -6 | 26* | -4 | 0 | 0
Cc1[nH]c2ccccc2c1N=Nc1ccc(F)cc1 | 10 | 14 | 95 | -3 | 22 | 1
CN1C(=O)[C@H]2[C@@H](c3ccc(C(F)(F)F)cc3)N[C@]3(CCCN(Cc4cccn4C)C3=O)[C@H]2C1=O | 2 | 10 | 103 | 3 | 1 | 1
CCOC(=O)c1cc(CC)sc1NC(=O)c1ccc(N2C(=O)CCC2=O)cc1 | 0 | 3 | 79* | -2 | 0 | 1
COc1ccc(S(=O)(=O)N2CCOCC2)cc1NC(=O)c1ccc(S(=O)(=O)N2CCCCC2)cc1 | -3 | 13 | 99 | 3 | 0 | 1
CCOC(=O)Oc1ccc2c(=O)c(Oc3cccc(C)c3)coc2c1 | i | -3 | 100 | -192 | 1 | 76*
CN1OC[C@@H]2CN(C(=O)C(C)(C)C)[C@H](c3ccc(-c4cc5ccccc5o4)cc3)C[C@@H]21 | -10 | 1 | 61* | 2 | -1 | 0
O=C(Nc1nnc(-c2ccncc2)s1)Nc1ccccc1F | -6 | 0 | 102 | -3 | 0 | 0
OCCSc1nc(-c2ccccc2)nc2ccc(F)cc12 | -1 | 4 | 82 | 6 | 4 | 0
COc1ccc(NC(=O)N2CCCC(c3nc(-c4ccc(C(C)C)cc4)no3)C2)cc1 (stereo not drawn) | 25* | 0 | 106 | 11* | 6 | 1
C[C@H](CO)N1C[C@H](C)[C@@H](CN(C)C(=O)Nc2ccc(C(C)(C)C)cc2)OCc2cn(nn2)CCCC1=O | 6 | 1 | . | -3 | . | 0
COc1ccc(N2CCN(S(=O)(=O)CCNC(=O)COc3cccc(OC)c3)CC2)cc1 | 3 | -1 | 54* | 2 | 0 | 0
Cc1cc(C)n2nc(C(=O)OCC(=O)N(CC(C)C)C3CCS(=O)(=O)C3)nc2n1 (stereo not drawn) | -7 | 2 | 121 | -6 | -1 | 0
Cc1nn(C)cc1C(C(=O)NC1CCCCC1)N(Cc1ccc(F)cc1)C(=O)c1cnccn1 (stereo not drawn) | -3 | -6 | 54* | -4 | 0 | 0
O=C(NCc1ccco1)c1cccc2c1C(=O)c1ccc(/C=C/c3ccccc3)cc1S2(=O)=O | -21 | 39* | 94 | -12 | -1 | -5
O=C(CSc1nnc(-c2cnccn2)n1-c1ccccc1)Nc1ccc2cn[nH]c2c1 | -7 | 0 | . | -3 | . | 0
CSc1nc2nccc(-c3ccc(-c4ccccc4)cc3)n2n1 | i | 4 | 96 | -136 | -1 | -7
COC(=O)c1cc2c(c3c4cc(F)ccc4n(S(=O)(=O)c4ccc(C)cc4)c13)C(=O)N(C)C2 | -4 | 11 | . | -2 | . | -1
